Measured values published in the supplement of paper PMC10037445.
Several values for one entry are separate records, joined by “and”; a condition that tells them apart may be missing. Equal values may be shown once. Whole data set: some 2,900 compounds, median “NF-kB SEAP reporter activity, fold change vs agonist alone” near 0.99, cut for the highest 2% near 2.6. The entries come from a sample that favours the highest values as a whole.

How the values were obtained:
[1] = tested on: RAW-Dual; assay: NF-kB SEAP reporter activity, fold change vs agonist alone; higher = enhanced NF-kB activity; details: library stock concentration (final ~1000-fold dilution): 10 mM
How it was run: (§1)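 Reporter activity is given as fold change relative to agonist-alone wells. To measure it, 50 nL of library stock was pin-tooled onto RAW-Dual macrophages (50,000 cells/well, DMEM, 384-well plates), a PRR agonist followed 1 h later, and cells stayed at 37 °C, 5% CO2. Twenty hours on, supernatant was assayed for IRF (QuantiLuc luminescence) and NF-κB (QuantiBlue, 620 nm absorbance), and wells under 70% of agonist-control IncuCyte confluency in both mask sets were marked cytotoxic.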

[2] = tested on: RAW-Dual; assay: NF-kB SEAP reporter activity, fold change vs agonist alone; cytotoxicity flag (confluency mask): not cytotoxic; higher = enhanced NF-kB activity
How it was run: as §1

[3] = tested on: RAW-Dual; assay: NF-kB SEAP reporter activity, fold change vs agonist alone; cytotoxicity flag (confluency mask): cytotoxic (confluency <70% of control); higher = enhanced NF-kB activity
How it was run: as §1

[4] = cytotoxicity flag (confluency mask): not cytotoxic, agonist: Imiquimod (TLR7) […]
[5] = cytotoxicity flag (confluency mask): not cytotoxic, agonist: MPLA (TLR4) […]
[6] = agonist: ODN 1826 (TLR9) 0.5 ug/mL
[7] = agonist: Pam2CSK4 (TLR2/6) 0.1 ug/mL
[8] = agonist: Pam3CSK4 (TLR2/1) 0.1 ug/mL

N#Cc1ccnc(N2C(=O)CCC2C(=O)N(c2cncc(F)c2)C(C(=O)NC2CC(F)(F)C2)c2ccccc2Cl)c1 (stereo not drawn)
NF-kB SEAP reporter activity [1, 4]: 1.14 | NF-kB SEAP reporter activity [1, 5]: 1.16

N#Cc1ccnc(N2C(=O)CCC2C(=O)N(c2cncc(F)c2)C(C(=O)NC2CC(F)(F)C2)c2ccccc2Cl)c1 (stereo not drawn) (library stock concentration (final ~1000-fold dilution): 10 mM)
NF-kB SEAP reporter activity ([2]; agonist: LPS (TLR4) 0.1 ug/mL): 1.37 | NF-kB SEAP reporter activity [2, 6]: 1.16 | NF-kB SEAP reporter activity [2, 7]: 0.753 | NF-kB SEAP reporter activity [2, 8]: 0.775

CCOC(=O)C1=C(C)NC(C)=C(C(=O)OC)C1c1cccc(Cl)c1Cl (stereo not drawn) (library stock concentration (final ~1000-fold dilution): 10 mM)
NF-kB SEAP reporter activity ([2]; agonist: LPS (TLR4) 0.1 ug/mL): 0.607 | NF-kB SEAP reporter activity [2, 6]: 0.648 | NF-kB SEAP reporter activity [2, 7]: 0.408 | NF-kB SEAP reporter activity [2, 8]: 0.423

CCOC(=O)C1=C(C)NC(C)=C(C(=O)OC)C1c1cccc(Cl)c1Cl (stereo not drawn)
NF-kB SEAP reporter activity [1, 4]: 1.53 | NF-kB SEAP reporter activity [1, 5]: 0.952

COC(=O)C1=C(C)NC(C)=C(C(=O)OC)C1c1ccccc1[N+](=O)[O-]
NF-kB SEAP reporter activity [1, 4]: 1.59 | NF-kB SEAP reporter activity [1, 5]: 1.35

COC(=O)C1=C(C)NC(C)=C(C(=O)OC)C1c1ccccc1[N+](=O)[O-] (library stock concentration (final ~1000-fold dilution): 10 mM)
NF-kB SEAP reporter activity ([2]; agonist: LPS (TLR4) 0.1 ug/mL): 2.15 | NF-kB SEAP reporter activity [2, 6]: 1.42 | NF-kB SEAP reporter activity [2, 7]: 1.5 | NF-kB SEAP reporter activity [2, 8]: 1.37

COC(=O)C1=C(C)NC(C)=C(C(=O)OCC(C)C)C1c1ccccc1[N+](=O)[O-] (stereo not drawn) (library stock concentration (final ~1000-fold dilution): 10 mM)
NF-kB SEAP reporter activity ([2]; agonist: LPS (TLR4) 0.1 ug/mL): 0.885 | NF-kB SEAP reporter activity [2, 6]: 0.605 | NF-kB SEAP reporter activity [2, 7]: 0.675 | NF-kB SEAP reporter activity [2, 8]: 0.706

CCCC(=O)OCOC(=O)C1=C(C)NC(C)=C(C(=O)OC)C1c1cccc(Cl)c1Cl (stereo not drawn)
NF-kB SEAP reporter activity [1, 4]: 1.02 | NF-kB SEAP reporter activity [1, 5]: 0.958

CCOC(=O)C1=C(COCCN)NC(C)=C(C(=O)OC)C1c1ccccc1Cl.O=S(=O)(O)c1ccccc1 (stereo not drawn)
NF-kB SEAP reporter activity ([1]; cytotoxicity flag (confluency mask): cytotoxic (confluency <70% of control), agonist: Imiquimod (TLR7) […]): 2.53 | NF-kB SEAP reporter activity ([1]; cytotoxicity flag (confluency mask): cytotoxic (confluency <70% of control), agonist: MPLA (TLR4) […]): 2.58

COC(=O)C1=C(C)NC(C)=C(C(=O)OCC(C)C)C1c1ccccc1[N+](=O)[O-] (stereo not drawn)
NF-kB SEAP reporter activity [1, 4]: 0.706 | NF-kB SEAP reporter activity [1, 5]: 0.773

CCCC(=O)OCOC(=O)C1=C(C)NC(C)=C(C(=O)OC)C1c1cccc(Cl)c1Cl (stereo not drawn) (library stock concentration (final ~1000-fold dilution): 10 mM)
NF-kB SEAP reporter activity ([2]; agonist: LPS (TLR4) 0.1 ug/mL): 0.954 | NF-kB SEAP reporter activity [2, 6]: 1.19 | NF-kB SEAP reporter activity [2, 7]: 0.911 | NF-kB SEAP reporter activity [2, 8]: 1.1

CCOC(=O)C1=C(COCCN)NC(C)=C(C(=O)OC)C1c1ccccc1Cl.O=S(=O)(O)c1ccccc1 (stereo not drawn) (library stock concentration (final ~1000-fold dilution): 10 mM)
NF-kB SEAP reporter activity ([3]; agonist: LPS (TLR4) 0.1 ug/mL): 2.27 | NF-kB SEAP reporter activity [3, 6]: 0.532 | NF-kB SEAP reporter activity [3, 7]: 0.907 | NF-kB SEAP reporter activity [3, 8]: 0.924

CCOC(=O)C1=C(COCCN)NC(C)=C(C(=O)OC)C1c1ccccc1Cl (stereo not drawn) (library stock concentration (final ~1000-fold dilution): 10 mM)
NF-kB SEAP reporter activity ([3]; agonist: LPS (TLR4) 0.1 ug/mL): 2.23 and 2.05 | NF-kB SEAP reporter activity [3, 6]: 0.736 and 1.01 | NF-kB SEAP reporter activity [3, 7]: 0.785 and 0.751 | NF-kB SEAP reporter activity [3, 8]: 0.888 and 1.41

CCC1OC(=O)C(C)C(OC2CC(C)(OC)C(O)C(C)O2)C(C)C(OC2OC(C)CC(N(C)C)C2O)C(C)(OC)CC(C)C(=O)C(C)C(O)C1(C)O (stereo not drawn) (library stock concentration (final ~1000-fold dilution): 10 mM)
NF-kB SEAP reporter activity ([2]; agonist: LPS (TLR4) 0.1 ug/mL): 0.99 | NF-kB SEAP reporter activity [2, 6]: 0.929 | NF-kB SEAP reporter activity [2, 7]: 0.942 | NF-kB SEAP reporter activity [2, 8]: 0.932

CCC1OC(=O)C(C)C(OC2CC(C)(OC)C(O)C(C)O2)C(C)C(OC2OC(C)CC(N(C)C)C2O)C(C)(OC)CC(C)C(=O)C(C)C(O)C1(C)O (stereo not drawn)
NF-kB SEAP reporter activity [1, 4]: 0.947 | NF-kB SEAP reporter activity [1, 5]: 0.96

CC(=O)C1CCC2C3CC=C4CC(O)CCC4(C)C3CCC12C (stereo not drawn)
NF-kB SEAP reporter activity [1, 4]: 1.07 | NF-kB SEAP reporter activity [1, 5]: 1.3
